From article PMC7819943, “Rice protein-binding microarrays: a tool to detect cis-acting elements near promoter regions in rice” come the findings set out here.

In all, about 39,000 sequences were measured (“fluorescence intensity (a.u.)”: median about 4,300, highest 2% from about 39,000 on). Many of the other results were omitted from the sample, so the highest values are more common in it than they were.

The test has as its target T1, OsSMF1 (Oryza sativa, UniProt Q6ZLB0 1-436).
T1 sequence: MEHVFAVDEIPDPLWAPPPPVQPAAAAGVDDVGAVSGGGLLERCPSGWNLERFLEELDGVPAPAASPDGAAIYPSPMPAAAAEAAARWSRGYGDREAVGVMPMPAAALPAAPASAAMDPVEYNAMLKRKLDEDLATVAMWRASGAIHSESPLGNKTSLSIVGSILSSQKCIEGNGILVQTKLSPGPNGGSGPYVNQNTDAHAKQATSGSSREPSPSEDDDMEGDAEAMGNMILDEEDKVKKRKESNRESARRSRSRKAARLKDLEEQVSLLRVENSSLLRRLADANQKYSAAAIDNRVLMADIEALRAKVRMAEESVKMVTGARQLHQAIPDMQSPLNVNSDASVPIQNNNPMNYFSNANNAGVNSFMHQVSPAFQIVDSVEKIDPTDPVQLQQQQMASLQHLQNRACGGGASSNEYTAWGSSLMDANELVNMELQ
As to the kind of experiment: protein-binding microarray (RPBM); PBS, 2% BSA, 51.3 ng/ul salmon testes DNA, 50 uM zinc acetate, 200 nM TF, 25 C, 1 h; high values mean tight binding. As to conditions: protein: recombinant; tags: N-terminal polyhistidine and DsRed monomer fusion (pET32a); chain copies: 2; label: CyDye5-dUTP incorporated in the synthesized complementary strand; 3' TTTTT single-stranded linker to array surface; dsDNA, one strand shown. A digest of the protocol:
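An Axon 4000B scanner gave the binding signal as per-feature fluorescence intensity in arbitrary units. This followed washing of a custom Agilent array that had been incubated for 1 h at 25 °C with 200 nM protein in PBS, 2% BSA, salmon testes DNA and 50 µM zinc acetate. The proteins were transcription factors fused at the N-terminus to polyhistidine and DsRed, expressed in E. coli BL21-CodonPlus and purified on Ni–NTA.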
Take “GGGCAGATCCGGCGCCCGACGCCGGCGGATCCGCCGTCGTCGGAGTCACCTAGTGCAG”: the binding signal is 32500 fluorescence intensity (a.u.).
Then “GCACAACCGCACACGAGACGACGTCACCCACAACCGCACGCGGAGTCACCTAGTGCAG”, with 6040 fluorescence intensity (a.u.); and “TCAAATCAAATTGCCACGTAAGCGCCACGTCACTGCCACACGGAGTCACCTAGTGCAG”, with 35200 fluorescence intensity (a.u.); and “ACTAGTTTACAACCACACCAACATGTAGGCATGAACATGGCGGAGTCACCTAGTGCAG”, with 22900 fluorescence intensity (a.u.).
Then “TTTTCGCTGAGGTGGCAGGTTAACTTGTCTGCTTTCGGCCCGGAGTCACCTAGTGCAG”, with 39300 fluorescence intensity (a.u.).
Then “ATTAGATTTACCGCAAACAATGACGTCCTCCCTGCCTGGACGGAGTCACCTAGTGCAG”, with 4900 fluorescence intensity (a.u.); and “CGGCGTGGCCGCTGCGTCACGGGCGACTGCGCCAGCGTGCCGGAGTCACCTAGTGCAG”, with 5890 fluorescence intensity (a.u.).
As to “CAACTGGCCATGTATGCACATGCACCCCAGAGACAACCTACGGAGTCACCTAGTGCAG”, the binding signal is 3420 fluorescence intensity (a.u.).
For “AGCTAGAACGCACAGACTTTAGGCTTTAGGTACGATGATGCGGAGTCACCTAGTGCAG”, the binding signal is 43300 fluorescence intensity (a.u.).
For “TCCCTTGGCAGTATAGGTGGGTGGTTTTGCTTACGTGGCACGGAGTCACCTAGTGCAG”, the binding signal is 40000 fluorescence intensity (a.u.).
As to “CGCTGCTGAGTGCTGACTCCTTCGCCCTCCTCCTCACTTTCGGAGTCACCTAGTGCAG”, the binding signal is 7650 fluorescence intensity (a.u.).
To “TATTTTGGAAAATGAGTCACAGGGTTATTGTAGCTTTGAACGGAGTCACCTAGTGCAG” belongs 9390 fluorescence intensity (a.u.).
Then “CATAGCCCTCTGTCGCGGGCGCCGCTGTCCACCGTCCTCCCGGAGTCACCTAGTGCAG”, with 43900 fluorescence intensity (a.u.).
To “GGAGGAGTGGTCGCCGGGGATCATCGCGCGGCGTCACCGGCGGAGTCACCTAGTGCAG” belongs 3570 fluorescence intensity (a.u.); to “TAACCATGTAATTCCTCTGAAAATCCACAGATGAACTAGCCGGAGTCACCTAGTGCAG”, 3360 fluorescence intensity (a.u.).
As for “CCACCAGCCCGGTGGGATCCCGCCACGTCAGCGTGACCCGCGGAGTCACCTAGTGCAG”, the binding signal was 22600 fluorescence intensity (a.u.).
Then “AAAGTAGTTTTACACGTAAATCGGGCGCTGACGTTATCAGCGGAGTCACCTAGTGCAG”, with 5310 fluorescence intensity (a.u.); and “TATGAAAGTTTTCGATGTGATGTAATGTGATGGAAAGTTACGGAGTCACCTAGTGCAG”, with 3140 fluorescence intensity (a.u.); and “ATGATAACTTTTATGGTTTTGGCCGTCTGGGGATCGGAATCGGAGTCACCTAGTGCAG”, with 65500 fluorescence intensity (a.u.).
Then “GAGCAGCCAGCTCGCCAAGCCTAGCCATTCTTGATCTCTTCGGAGTCACCTAGTGCAG”, with 3280 fluorescence intensity (a.u.); and “GCACCTCGTTAGGCTTCATGGTCATGGCTCGTCGCTGACGCGGAGTCACCTAGTGCAG”, with 6120 fluorescence intensity (a.u.); and “ATACCGCGACAATGACATCTGAGTCAATGACTCGTGATAACGGAGTCACCTAGTGCAG”, with 4510 fluorescence intensity (a.u.).
On to “ACGGGCACGACGACCGTCGTGCTCACGGCCGCCGACGTCGCGGAGTCACCTAGTGCAG”, for which the binding signal was 4140 fluorescence intensity (a.u.).
Then “CTTCAAGAAGGTTACGCTGACAGAACGGCGACAACGTCCGCGGAGTCACCTAGTGCAG”, with 3220 fluorescence intensity (a.u.); and “CCATCTGCGGCGTACTTGCCACTTTTCTTCGATCGGCACCCGGAGTCACCTAGTGCAG”, with 3550 fluorescence intensity (a.u.); and “TCCCTCTGACATGGTTCATTGATAGGTGGACTCTCTATTCCGGAGTCACCTAGTGCAG”, with 3240 fluorescence intensity (a.u.).
To “TATGGTGATCCTAGCGATGAAACCGCCTAGCCCCGTTAGGCGGAGTCACCTAGTGCAG” belongs 64600 fluorescence intensity (a.u.).
To “TCGGGTGAGCGAGTGAGTGGGCGAGGAGGCGCGGCGGCGGCGGAGTCACCTAGTGCAG” belongs 3800 fluorescence intensity (a.u.); to “CGGTGACGACCACCCCACCTCACGATCCAACGGCCAATACCGGAGTCACCTAGTGCAG”, 4080 fluorescence intensity (a.u.).
Consider “CCCGCGGATCGATCGATCGCCGCCGCGCGCCTGGACGAGCCGGAGTCACCTAGTGCAG”, for which the binding signal was 3300 fluorescence intensity (a.u.).
For “CCAATTTCCGACTTCATGAGATTTATGTCTTTGTGGTCAGCGGAGTCACCTAGTGCAG”, the binding signal was 3210 fluorescence intensity (a.u.).
As for “CTAGCCACTGAAGCATGGGTCATGATACAGCAGTTAATATCGGAGTCACCTAGTGCAG”, the binding signal is 3440 fluorescence intensity (a.u.).
Then “CCAGTTTTGTCCACGTGGCAGCTGACTCACGGTGGGACCCCGGAGTCACCTAGTGCAG”, with 29200 fluorescence intensity (a.u.); and “ACCGACGTTTAATCCCTGAGAGCCAGCCGTTGGCTGTGTACGGAGTCACCTAGTGCAG”, with 65500 fluorescence intensity (a.u.).
In the case of “TGACTGCTGGCTCACATCCAGTCATTGGCTTAGCTAGCTGCGGAGTCACCTAGTGCAG”, the binding signal was 4160 fluorescence intensity (a.u.).
Then “GATGGGCCCACCCGTCATCCACACGAGGGCCACGCCTTGCCGGAGTCACCTAGTGCAG”, with 3380 fluorescence intensity (a.u.); and “ATGATGCTGGATTGCTGGATACTGCATCAACATCATTAAGCGGAGTCACCTAGTGCAG”, with 44500 fluorescence intensity (a.u.).
To “GAGTCCGGCGTGATGCCGTGATGACGCCGCAACGCGGCATCGGAGTCACCTAGTGCAG” belongs 9060 fluorescence intensity (a.u.); to “AGATTAGTTTTCCCATATATTTCTTGTCAGTCGTCGTCATCGGAGTCACCTAGTGCAG”, 3760 fluorescence intensity (a.u.); to “AATGGATCTAGACTATATCTATCTAGATTCATTAGTATCACGGAGTCACCTAGTGCAG”, 45400 fluorescence intensity (a.u.).
“CGCCAACACGACGCTGTGCCGTGGCGCGCCGACAATCATCCGGAGTCACCTAGTGCAG”: the binding signal is 3600 fluorescence intensity (a.u.).
To “CTTAGTCGCCATTTTCTTCCCATATCCACGCGCCACGTGGCGGAGTCACCTAGTGCAG” belongs 25100 fluorescence intensity (a.u.).
